The campaign covered roughly 310,000 compounds. About 14,000 (4.5%) showed an effect of 50% or more. The effect is printed as a negative number. For the sample, strong results were picked, then their nearest neighbours and some compounds at random.
biological target: human ether-à-go-go-related gene (hERG) potassium channel (human, UniProt Q12809); assay: primary screen, population patch clamp on CHO cells stably expressing hERG; higher = less effect of the substance
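Further: peak tail current of the secondary pulse compared with the same well before compound.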

Chain of human ether-à-go-go-related gene (hERG) potassium channel (Q12809 whole entry, looked up): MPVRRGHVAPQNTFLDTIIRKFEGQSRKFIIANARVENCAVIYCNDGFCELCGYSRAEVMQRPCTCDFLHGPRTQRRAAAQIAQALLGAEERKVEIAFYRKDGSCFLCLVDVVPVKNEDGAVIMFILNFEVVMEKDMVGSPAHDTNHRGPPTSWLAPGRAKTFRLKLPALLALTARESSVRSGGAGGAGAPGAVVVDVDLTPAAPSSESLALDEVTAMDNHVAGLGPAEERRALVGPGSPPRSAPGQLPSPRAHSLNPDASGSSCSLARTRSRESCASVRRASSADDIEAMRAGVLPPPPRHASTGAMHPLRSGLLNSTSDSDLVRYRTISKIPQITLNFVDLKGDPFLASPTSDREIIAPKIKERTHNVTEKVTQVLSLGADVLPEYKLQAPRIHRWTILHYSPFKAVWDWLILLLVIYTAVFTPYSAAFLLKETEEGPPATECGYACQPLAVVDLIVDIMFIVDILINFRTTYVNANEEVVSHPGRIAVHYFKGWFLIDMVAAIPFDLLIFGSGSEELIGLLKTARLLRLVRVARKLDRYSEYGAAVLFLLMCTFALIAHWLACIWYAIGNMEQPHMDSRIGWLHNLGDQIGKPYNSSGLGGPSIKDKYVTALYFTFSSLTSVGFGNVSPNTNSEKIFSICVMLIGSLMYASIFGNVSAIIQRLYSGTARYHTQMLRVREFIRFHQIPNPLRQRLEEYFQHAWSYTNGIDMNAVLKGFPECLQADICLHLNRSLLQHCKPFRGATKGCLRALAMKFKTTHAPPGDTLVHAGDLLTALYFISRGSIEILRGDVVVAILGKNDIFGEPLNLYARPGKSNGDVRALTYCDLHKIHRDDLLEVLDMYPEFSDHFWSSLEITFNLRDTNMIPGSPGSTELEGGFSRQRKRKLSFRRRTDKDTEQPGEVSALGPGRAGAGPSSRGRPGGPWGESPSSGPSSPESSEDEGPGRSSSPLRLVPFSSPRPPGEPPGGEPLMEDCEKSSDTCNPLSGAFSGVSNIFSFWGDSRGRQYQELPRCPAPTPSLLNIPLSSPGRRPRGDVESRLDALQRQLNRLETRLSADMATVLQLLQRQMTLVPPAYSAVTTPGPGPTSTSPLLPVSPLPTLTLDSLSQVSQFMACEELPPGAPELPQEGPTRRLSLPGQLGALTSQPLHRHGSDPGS

Point of comparison: `CCCCCn1c(CN2CCN(Cc3ccccc3)CC2)nc2c1c(=O)[nH]c(=O)n2C`, “hERG current change (%, negative = inhibition) at 10uM” value -72.3%. Against it:
- COc1ccc(OC)c(NS(=O)(=O)c2ccc(Br)s2)c1 — higher, -12.4%
- N#CC1=C(N)N(c2ccccc2Sc2ccccc2)C(=O)C1 — higher, 3.4%
- Cc1ccc(NC(=O)N2CCC(NC(=O)c3ccco3)CC2)cc1 — higher, 4.55%
- COC(=O)C(C)Sc1nc2c(c(=O)n1-c1ccccc1)SCC2 (stereo not shown) — higher, -6.49%
- COc1ccc(NC(=O)CN(C)C(=O)c2cn(-c3ccccc3)nc2-c2ccc(OC)cc2)cc1 — higher, -7.66%
- CCCS(=O)(=O)N1CCN(S(=O)(=O)c2ccc(F)cc2)CC1 — higher, 10.6%
- O=C(Nc1nccs1)C1CCCCN1S(=O)(=O)c1ccccc1 (stereo not shown) — higher, 4.8%
- Cc1ccc(C)c(NS(=O)(=O)c2ccc(-c3cnc(C4CC4)o3)cc2)c1 — higher, 4.27%
- Cn1c(=O)[nH]c(=O)c2c1nc(N1CCN(Cc3ccccc3)CC1)n2CCCc1ccccc1 — higher, -31.9%
- Cn1c(=O)[nH]c(=O)c2c1nc(N1CCN(Cc3ccccc3)CC1)n2CCSc1ncccn1 — higher, -25.7%
- CCN1CCN(c2nc3c(c(=O)[nH]c(=O)n3C)n2Cc2ccccc2)CC1 — higher, -27.7%
- Cc1cccc(Cn2c(CN3CCN(Cc4ccccc4)CC3)nc3c2c(=O)[nH]c(=O)n3C)c1 — higher, -64.9%
- Cn1c(=O)[nH]c(=O)c2c1nc(CN1CCN(Cc3ccccc3)CC1)n2CC(N)=O — higher, 7.32%
- CN1CCN(Cc2nc3c(c(=O)[nH]c(=O)n3C)n2CCc2ccccc2)CC1 — higher, -28.1%
- CCCCCCn1c(N2CCN(c3ccccc3)CC2)nc2c1c(=O)[nH]c(=O)n2C — higher, -32.6%
- CCN1CCN(c2nc3c(c(=O)[nH]c(=O)n3C)n2CCCc2ccccc2)CC1 — lower, -79.2%
- CC(C)CCn1c(CN2CCN(Cc3ccccc3)CC2)nc2c1c(=O)[nH]c(=O)n2C — higher, -17.6%
- CCCCCn1c(N2CCN(Cc3ccccc3)CC2)nc2c1c(=O)[nH]c(=O)n2C — lower, -74.8%
- Cn1c(=O)[nH]c(=O)c2c1nc(CN1CCOCC1)n2Cc1ccccc1 — higher, -15.7%
- COc1ccc(OC)c(NC(=O)CS(=O)(=O)Cc2nc(-c3ccccc3C)oc2C)c1 — higher, 7.66%
- COc1ccc2c(C)cc(SC3CCOC3=O)nc2c1 (stereo not shown) — higher, -0.712%
- CCCC(=O)NC(=S)Nc1cccc(NC(=O)c2ccccc2Cl)c1 — higher, -3.15%
- CCCCn1c(N2CCC(Cc3ccccc3)CC2)nc2c1c(=O)[nH]c(=O)n2C — higher, -49.4%
- CCCn1c(N2CCC(Cc3ccccc3)CC2)nc2c1c(=O)[nH]c(=O)n2C — higher, -51.2%
- CCCCn1c(CN2CCN(c3cccc(Cl)c3)CC2)nc2c1c(=O)[nH]c(=O)n2C — higher, 5.59%
- CCCCCn1c(N2CCC(Cc3ccccc3)CC2)nc2c1c(=O)[nH]c(=O)n2C — higher, -11%
- CCCCCn1c(N2CCN(c3cccc(Cl)c3)CC2)nc2c1c(=O)[nH]c(=O)n2C — higher, -29.2%
- CCCCCn1c(CN2CCN(c3cccc(Cl)c3)CC2)nc2c1c(=O)[nH]c(=O)n2C — higher, -63.3%
- CCOC(=O)N1CCC(NC(=O)CN(c2ccc(C(C)C)cc2)S(=O)(=O)c2c(C)nn(C)c2C)CC1 — higher, -10.3%
- CC(CNC(=O)c1cc(COc2ccc3ncccc3c2)on1)c1ccccc1 (stereo not shown) — higher, 9.51%
- COc1ccc(S(=O)(=O)N2CCN(C)CC2)cc1C(=O)Nc1ccccc1 — higher, 1.79%
- CN(CC(O)COc1ccc(OCC(O)CN(C)C2CCCCC2)cc1)C1CCCCC1 (stereo not shown) — higher, 8.06%
- CN(CC(O)COc1ccc2ccccc2c1)C1CCCCC1.Cl (stereo not shown) — higher, -45.2%
- O=[N+]([O-])c1ccc(OCC(O)CN(C2CCCCC2)C2CCCCC2)cc1 (stereo not shown) — lower, -75.8%
- CCN(CC(O)COc1ccc(OCC(O)CN(CC)C2CCCCC2)cc1)C1CCCCC1 (stereo not shown) — higher, 22.2%
- COc1ccc(OCC(O)CN(C2CCCCC2)C2CCCCC2)cc1.Cl (stereo not shown) — higher, -59.5%
- O=C(OCC(O)COc1ccccc1)c1ccc([N+](=O)[O-])cc1 (stereo not shown) — higher, -7.79%
- Cc1cccc2nc(CSc3nc4[nH]ncc4c(=O)n3-c3cccc(Cl)c3)cc(=O)n12 — higher, -23.3%
- COc1ccc(CNC(=O)[C@H](Cc2ccccc2)NC(=O)C2CCN(C(=O)[C@H](C)N)CC2)cc1 — higher, -2.78%
- Cc1ccc(-c2onc(C)c2C)cc1S(=O)(=O)N1CCOc2ccccc21 — higher, 9.26%
- COc1cc(/C=N/NC(=O)CCc2n[nH]c(=O)[nH]c2=O)ccc1O — higher, -0.627%
- Cc1cccc(OC(C)C(=O)Nc2nccs2)c1 (stereo not shown) — higher, 8.8%
- CC1CN(C(=O)CCC(=O)NCCCN2CCC(Cc3ccccc3)CC2)c2cc(Cl)ccc2O1 (stereo not shown) — lower, -72.7%
- CCN1CCN(CCCNC(=O)CCC(=O)N2CC(C)Oc3ccc(C)cc32)CC1 (stereo not shown) — higher, -12.5%
- Cc1ccc2c(c1)N(C(=O)CCC(=O)NCCCN1CCN(C)CC1)CC(C)O2 (stereo not shown) — higher, 9.95%
- CC1CN(C(=O)CCC(=O)NCc2ccccc2)c2cc(Cl)ccc2O1 (stereo not shown) — higher, -11.5%
- CC1CN(C(=O)CCC(=O)NCc2ccc(Cl)cc2)c2ccccc2O1 (stereo not shown) — higher, -53.6%
- Cc1ccc2c(c1)N(C(=O)CCC(=O)NCCCN1CCOCC1)CC(C)O2 (stereo not shown) — higher, -13.5%
- Cc1ccc2c(c1)N(C(=O)CCC(=O)NC1CCCCCC1)CC(C)O2 (stereo not shown) — higher, -18.5%
- CC1CN(C(=O)CCC(=O)NC2CCN(Cc3ccccc3)CC2)c2ccccc2O1 (stereo not shown) — higher, -26.7%
- Cc1ccc2c(c1)N(C(=O)CCC(=O)NC1CCN(Cc3ccccc3)CC1)CC(C)O2 (stereo not shown) — higher, -67.1%
- Cc1ccc(CNC(=O)CCC(=O)N2CC(C)Oc3ccccc32)cc1 (stereo not shown) — higher, -28%
- CC1CN(C(=O)CCC(=O)NCCCN2CCN(Cc3ccccc3)CC2)c2cc(Cl)ccc2O1 (stereo not shown) — lower, -76.1%
- CC1CN(C(=O)CCC(=O)NCc2ccccc2)c2ccccc2O1 (stereo not shown) — higher, 0.256%
